Data as given in PubChem BioAssay AID588849 (Broad Institute, 2011).
Potency and affinity values are given separately. Calls of active or inactive are those of the source. Entries that show only a call come without a potency. No rule for the calls is given here.

target: CAAX prenyl protease 2 (Homo sapiens) (UniProt Q9Y256); assay: human Rce1 protease inhibitors, dose response, biochemical, yeast membranes, quenched-peptide fluorescence, cherry-pick (AID 588849); conditions: yeast membrane fractions expressing human Rce1, quenched-peptide fluorescence, 4 h; series mostly up to 10 µM
Sequence (Q9Y256 whole entry, looked up): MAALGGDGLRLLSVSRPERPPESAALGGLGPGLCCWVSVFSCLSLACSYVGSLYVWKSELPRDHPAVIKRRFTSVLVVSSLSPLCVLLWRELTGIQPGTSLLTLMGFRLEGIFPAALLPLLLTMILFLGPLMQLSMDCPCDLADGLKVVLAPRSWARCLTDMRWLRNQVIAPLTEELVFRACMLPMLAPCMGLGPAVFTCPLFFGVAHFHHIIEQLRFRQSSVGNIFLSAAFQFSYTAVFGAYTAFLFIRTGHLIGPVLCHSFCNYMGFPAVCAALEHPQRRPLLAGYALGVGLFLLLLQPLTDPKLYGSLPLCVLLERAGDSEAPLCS

SMILES	outcome
Cc1ccnc(-n2c(-c3ccco3)nc3ccccc3c2=O)c1	inactive
COCCCn1c(N)c(C(=O)NCc2ccco2)c2nc3ccccc3nc21	inactive
Cc1ccc(-c2nc3ccc(C)cn3c2CC(=O)N(C)C)cc1	inactive
Cc1nccc2c1[nH]c1ccccc12	inactive
C=CC[N+]1(C)CC[C@]23c4c5ccc(O)c4O[C@H]2C(=O)CC[C@@]3(O)[C@H]1C5 (some centres undefined)	inactive
COc1ccc2c3c([nH]c2c1)C(C)=NCC3	inactive
Cc1oc(-c2cccs2)nc1CSCC(=O)N1CCC2(CC1)OCCO2	inactive
Cc1ccc(-c2cc(-c3ccccc3)cc(-c3ccccc3)[n+]2-c2ccccc2)cc1	inactive
CN1CC(C(=O)c2ccc(Cl)cc2)C(c2ccc(Cl)cc2Cl)C1 (centres undefined)	inactive
CN1CCN(c2ccc([N+](=O)[O-])c(Sc3nncn3C)c2)CC1	inactive
CCOC(=O)[C@@H]1[C@H]2COc3ccc(Br)cc3[C@@H]2N2C(=O)N(c3cccc(C)c3)C(=O)[C@]12C	inactive
Clc1ccc(C[n+]2c(-c3ccccc3)cc(-c3ccccc3)cc2-c2ccccc2)cc1	inactive
c1ccc(CCCN2CCN(CCOC(c3ccccc3)c3ccccc3)CC2)cc1	inactive
C=CCn1c(O)c(C(CC)=Nc2ccc(N(CC)CC)cc2)c(=O)[nH]c1=O	inactive
